High-throughput results (PubChem BioAssay)
PI5P4Ka inh = inhibitors of human PI5P4K alpha; AID 652105; hit rate 1.2% among 330,000; PI5P4Kalpha enzyme, ADP-Glo luminescence, 60 min; active compounds read low; max response, %; P48426; active = max response of -50% or lower; inconclusive = between -30% and -50%; inactive = -30% or higher; also: value at the top dose of about 77 µM; % is scaled to controls: 0 for no effect and ±100 for the full control effect
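Human PI5P4Kalpha with substrate in 0.038 M HEPES pH 7.4, 0.28 mM EGTA, 0.1% CHAPS, 5% DMSO; reaction started with 5 microM ATP (final), 60 min at room temperature. ADP formed read by ADP-Glo luminescence.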
BAZ2B inh = blocks human BAZ2B | AID 504333 | Q9UIF8 | hit rate 4.4% among 360,000 | Potency, µM (highest dose often 114 µM), inactives show top-dose activity change, negative = inhibition, usual class: inhibitors | AlphaScreen BAZ2B-H3K14Ac peptide displacement; also: potency is read from the fitted curve at half-maximal effect; % is scaled to controls: 0 for no effect and ±100 for the full control effect; nearly all actives have a fitted effect of over 60% in size
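BAZ2B (50 nM) with biotin-H3(5-23)K14Ac peptide (50 nM) in PBS pH 7.4, 0.01% Tween-20, preformed 30 min, then compound 30 min at room temperature; top concentration 110uM. AlphaScreen streptavidin donor/nickel chelate acceptor beads (10 ug/mL final), 20 min dark, signal read.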
PLK1 PBD inh = inhibitors of human PLK1 polo-box domain binding. P53350. Plk1 PBD binding of FITC phosphopeptide, fluorescence polarization. Potency, µM, inactives show max response, negative = inhibition, actives largely listed as inhibitors. hit rate 2.8% among 360,000; also: potency is read from the fitted curve at half-maximal effect; series mostly up to about 57 µM; % is scaled to controls: 0 for no effect and ±100 for the full control effect; nearly all actives have a fitted effect of over 65% in size
Target sequence (P53350 whole entry, looked up, the tested form may be a part): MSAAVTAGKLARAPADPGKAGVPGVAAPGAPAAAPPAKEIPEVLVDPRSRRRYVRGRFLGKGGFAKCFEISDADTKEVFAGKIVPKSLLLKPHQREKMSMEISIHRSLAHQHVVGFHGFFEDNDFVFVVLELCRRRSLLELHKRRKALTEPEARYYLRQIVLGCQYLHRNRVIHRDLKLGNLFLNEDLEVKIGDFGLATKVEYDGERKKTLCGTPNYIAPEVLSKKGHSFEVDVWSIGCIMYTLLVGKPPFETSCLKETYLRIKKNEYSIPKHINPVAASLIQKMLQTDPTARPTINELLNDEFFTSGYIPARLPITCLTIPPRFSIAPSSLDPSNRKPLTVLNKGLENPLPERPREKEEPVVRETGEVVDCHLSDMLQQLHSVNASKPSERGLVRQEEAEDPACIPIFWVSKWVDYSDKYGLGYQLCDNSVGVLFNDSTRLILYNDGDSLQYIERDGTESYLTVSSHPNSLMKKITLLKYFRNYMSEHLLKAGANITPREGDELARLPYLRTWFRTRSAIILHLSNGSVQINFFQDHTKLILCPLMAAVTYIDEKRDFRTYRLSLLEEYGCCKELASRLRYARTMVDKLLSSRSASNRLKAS
JMJD2A Tudor inh = blocks the human JMJD2A Tudor domain | hit rate 4.4% among 390,000 | Potency, µM (top dose mostly 114 µM), without a hit: top-dose activity change, negative = inhibition, most hits filed as inhibitors | AlphaScreen JMJD2A-Tudor / H3K4me3 peptide binding; also: potency is read from the fitted curve at half-maximal effect; % is scaled to controls: 0 for no effect and ±100 for the full control effect; nearly all actives have a fitted effect of over 50% in size
KAT2A inh = inhibitors of human GCN5L2 histone acetyltransferase. AID 504327. hit rate 0.21% among 390,000. Potency, µM (highest dose often 58.9 µM), for inactives: at the top dose activity change, negative = inhibition, usual class: inhibitors. GCN5L2 HAT assay, ThioGlo1 CoA-SH fluorescence; also: potency is read from the fitted curve at half-maximal effect; % is scaled to controls: 0 for no effect and ±100 for the full control effect
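Preincubate 20nM GCN5L2 with compound 15 min, RT → add 50uM ThioGlo1 + 75uM H3(1-25) + 70uM acetyl-CoA → read fluorescence 0 and 20 min. Primary qHTS; fluorescent artifacts likely.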
HP1b chromo inh = blocks HP1-beta chromodomain binding to methylated histone tails | P83916 | AlphaScreen HP1-beta / biotin-H3K9me3 peptide binding | Potency, µM (highest dose often 114 µM), for inactives: top-dose activity change, negative = inhibition, usual class: inhibitors | hit rate 0.56% among 390,000 | AID 540317; also: potency is read from the fitted curve at half-maximal effect; nearly all actives have a fitted effect of over 70% in size
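HP1-beta protein (50 nM final) preincubated 30 min at room temperature with biotinylated H3(1-18)K9me3 peptide (50 nM) in PBS pH 7.4, 0.01% Tween-20, then compound added for 30 min. AlphaScreen streptavidin donor/nickel chelate acceptor beads (10 ug/mL final), 30 min dark, luminescence read.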
An asterisk follows results filed as active; ? = inconclusive; · = no result shown; [ ] = dose if it differs, or a comment. Hits are enriched below; roughly 7% of the tested compounds scored in any of these assays. Unless noted, calls follow the shape of the dose curve; as a rule, active = well fitted curve in the direction sought with a large enough effect; inconclusive = small, poorly fitted or top-dose-only effect, or another doubt; inactive = no such curve, though single readings can be large; an effect the other way counts as inactive or inconclusive.

SMILES	PI5P4Ka inh	BAZ2B inh	PLK1 PBD inh	JMJD2A Tudor inh	KAT2A inh	HP1b chromo inh
N/C(=N\OS(=O)(=O)c1ccccc1)c1ccccn1	1.4	22.4µM*	-0.8%	3.55µM*	-1.7%	44.0%
O=C(CSc1nc(-c2ccccc2)nc2c1Cc1ccccc1O2)Nc1ccc(C(=O)O)cc1	-63.2*	12.6µM*	21.2µM*	10µM*	28.2µM*	31.6µM*
CCOC(=O)COn1c(=O)c(=O)n(O)c2ccccc21	-0.2	-5.1%	-12.0%	50.1µM*	0.6%	5.3%
Cc1ccc(O)c(C2=NNC(c3ccc(Cl)cc3)C2)c1 (configuration not stated)	4.8	?	-8.7%	-33.8%	-13.1%	33.3%
O=C(CNCC1CCCO1)N1CCN(S(=O)(=O)c2ccc3ccccc3c2)CC1 (configuration not stated)	-3.7	56.2µM*	-1.5%	7.94µM*	2.6%	-34.6%
COc1ccc(OCCN(C)C(=O)c2cccc(S(=O)(=O)N(C)c3ccccc3)c2)cc1	6.2	5.6%	1.7%	-25.0%	-5.3%	4.7%
CC(C)(O)c1ccccc1CC[C@@H](SCC1(CC(=O)O)CC1)c1cccc(/C=C/c2ccc3ccc(Cl)cc3n2)c1	-3.4	·	?	79.4µM*	·	-5.2%
CSc1nc(Oc2cccc(C(F)(F)F)c2)cc(C(F)(F)F)n1	4.4	39.1%	26.7µM*	21.9%[11.4 µM]	-24.6%	122.7%
S=C1NCCc2ccc(Cl)cc2C1c1ccccc1Cl (configuration not stated)	24.1	44.7µM*	-2.7%	?	-10.6%	-26.7%
CC1=C(C(=O)N2CCOCC2)CC(CC(=O)NCc2ccco2)C(=O)N1Cc1ccccc1 (configuration not stated)	4.6	·	-13.8%	·	·	·
Cc1ccc(C(=O)Nc2nnc(S(=O)(=O)N(C)Cc3ccco3)s2)cc1	·	2.4%	·	-19.1%	-4.8%	53.1%
COc1ccc(-n2cc(-c3ccccc3)[nH]c2=S)c(OC)c1	-14.1	?	2.0%	?	-6.4%	-1.0%
CCOC(=O)c1c(N2C(=O)C=CC2=O)sc(C)c1C	·	?	5.32µM*	20µM*	?	?
N#Cc1nc(NC2CCCC2)c2ncn(-c3cc(F)cc(F)c3)c2n1	·	·	·	8.2%	·	·
O=[N+]([O-])c1cc(Br)c(O)c(/C=N/Nc2nnnn2-c2cccc3ccccc23)c1	·	79.4µM*	13.4µM*	56.2µM*	?	-12.6%
COc1ccccc1OCCNC(=O)c1ccc(C)c(S(=O)(=O)N2CCOCC2)c1	4.4	-16.0%	-2.8%	-14.5%	0.2%	17.5%
Oc1ccc(/C(Cc2ccc3ccccc3n2)=N\Nc2ccccc2)c(O)c1	-19.4	?	-25.1%	50.1µM*	-19.5%	70.8µM*
Oc1c(CN2CCc3ccccc3C2)cc(Cl)c2cccnc12	-15.5	8.91µM*	29.9µM*	25.1µM*	-9.3%	25.6%
Cc1ccc(OCCn2cc(/C=C(\C#N)C(=O)NCC3CCCO3)c3ccccc32)cc1 (configuration not stated)	-0.4	1.6%	-11.3%	?	-6.6%	?
COc1ccc(C2CC(=O)N(CCCN(C)CCc3ccc(OC)c(OC)c3)C2)cc1 (configuration not stated)	-1.1	89.1µM*	-4.8%	100µM*	-0.8%	?
O=C(C1CCCN(Cc2ccc([N+](=O)[O-])cc2)C1)N1CCCCC1 (configuration not stated)	0.1	56.2µM*	-0.3%	25.1µM*	-0.7%	?
O=C(O)C1=C(C2CCCCC2)C(=O)c2ccccc21	-0.7	·	3.3%	-13.9%	·	14.9%
OCc1nc2ccccc2n1CCCCOc1ccccc1	-0.9	·	-9.0%	-20.9%	·	3.2%
O=C(c1cc(-c2ccco2)on1)N1CCc2ccccc2C1	·	25.1µM*	?	50.1µM*	?	-15.9%
OCCCn1c(-c2ccccc2)csc1=Nc1ccccc1	15.1	56.2µM*	1.2%	?	0.8%	?
SMILES	PI5P4Ka inh	BAZ2B inh	PLK1 PBD inh	JMJD2A Tudor inh	KAT2A inh	HP1b chromo inh
CCc1ccc(N2CC(c3nc4ccccc4n3Cc3ccccc3C)CC2=O)cc1 (configuration not stated)	·	-26.4%	·	-19.9%	-3.5%	9.6%
CC(=O)c1ccc2c(c1)Cc1cc(C(C)=O)ccc1-2	4.5	-0.6%	-12.9%	-5.4%	3.5%	18.0%
COc1cc(C(=O)Nc2cc(C)c(O)c(-c3nc4cc(Cl)ccc4o3)c2)cc(OC)c1OC	·	-9.0%	·	-3.7%	-14.4%	17.4%
CCC(C)NCCCCOc1cc(C)cc(C(C)C)c1 (configuration not stated)	1.9	?	-19.5%	8.91µM*	-0.6%	?
CSc1ccc(CCNC(=O)CCc2c(C)nc3c(c(C)nn3-c3ccc(C)c(C)c3)c2C)cc1	·	-20.7%	·	-1.3%	-3.8%	40.3%
Cc1nn2cc(-c3ccccc3)nc2[nH]c1=O	-5.2	0.7%	-3.1%	9.4%	?	16.5%
